# Sampled rows, rich in hits. Any-hit rate of the full collection: about 2.6%.
# p53 mut binder = binds human mutant p53 on microarray | small molecule microarray binding, anti-GST fluorescence | calls only | 0.4% of 17,000 active;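 active = compounds whose four printed spots each glow above background more than chance allows, each with a p-value under 7%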
# NFkB SMM = binds human NF-kappa-B p105 on microarray; Small molecule microarray, anti-His fluorescence binding; P19838; 1.3% of 17,000 active; calls only;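 active = spot fluorescence over background significantly raised, with a chance value under 7% in all four replicate spots of the compound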;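 also: probe protein is his-tagged human p50 processed subunit at 1 µg/ml; raw spot fluorescence signals with no normalization applied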
# Target sequence (P19838 1-433 limits assumed): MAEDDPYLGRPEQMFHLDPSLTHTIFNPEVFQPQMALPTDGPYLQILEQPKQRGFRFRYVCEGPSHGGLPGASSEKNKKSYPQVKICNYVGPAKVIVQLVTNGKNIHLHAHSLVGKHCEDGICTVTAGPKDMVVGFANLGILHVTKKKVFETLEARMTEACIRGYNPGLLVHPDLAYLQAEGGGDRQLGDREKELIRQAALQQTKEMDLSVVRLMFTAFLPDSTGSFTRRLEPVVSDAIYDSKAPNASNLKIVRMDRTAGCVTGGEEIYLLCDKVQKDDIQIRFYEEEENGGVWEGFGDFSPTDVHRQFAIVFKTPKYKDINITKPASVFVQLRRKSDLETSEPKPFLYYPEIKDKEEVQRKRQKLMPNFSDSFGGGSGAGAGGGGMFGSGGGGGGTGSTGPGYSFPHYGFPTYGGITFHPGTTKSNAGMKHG
# STAT3 binder = STAT3 (human) binding | P40763 | 0.2% of 17,000 active | calls only | AID 624138 | Small molecule microarray, His-STAT3 binding, anti-His fluorescence;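 active = compounds whose four printed spots each show fluorescence over background unusually high for their array block, chance value under 7%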
# Myc binder = c-Myc (human) binding. P01106. small molecule microarray, His-c-Myc binding, anti-His fluorescence. calls only. 1.5% of 17,000 active. AID 624141;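 active = spot fluorescence over background with P-value below 7% in all four replicate spots, showing protein binding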;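 also: score is binary with 100 for all four spots passing and 0 otherwise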
# mut p53 react = restores mutant p53 pathway signaling in SW480 cells. activation, % at 9.98 µM. 1.5% of 28,000 active. SW480 PUMA-promoter luciferase, p53 mutant reactivation. AID 624151; in the data active = activation above about 52%
# Active calls of the source: *; i = inactive; . = no result shown; + = active, no number.
SMILES,p53 mut binder,NFkB SMM,STAT3 binder,Myc binder,mut p53 react
CCC(=O)Nc1ccc(Cl)c(NC(=O)COc2ccc(Br)cc2)c1,.,.,.,.,18
Cc1nn(CC(=O)Nc2ccc3c(c2)nc(CN2CCCC2)n3C)c(=O)c2ccccc12,+,i,i,+,11
COc1cc(NC(=O)COc2cccc(C)c2)c(OC)cc1Cl,.,.,.,.,35
Cc1ccc2c(c1)c1nc3ccccc3nc1n2CCN1CCOCC1,i,i,i,+,-17
Cc1ccc(-c2noc(CSc3nc(C)cc(C)n3)n2)cc1,.,.,.,.,63*
COc1ccc(OCCCSc2ncccn2)cc1,.,.,.,.,126*
COc1ccccc1NC(=O)COc1ccc(Br)cc1CO,.,.,.,.,37
COc1ccc(C#Cc2ccc3c(c2)[C@]2(C(=O)N3)[C@H](C(=O)N3CCc4cc(OC)c(OC)cc4C3)[C@H]3C(=O)O[C@H](c4ccccc4)[C@H](c4ccccc4)N3[C@@H]2c2ccc(OCCO)cc2)cc1,i,+,i,i,.
Cc1cc(S(=O)(=O)NC2CCCCC2)ccc1OCC(=O)O,i,i,i,+,-8
C[C@@H]1CCCCO[C@H](CN(C)C(=O)C2CCCCC2)[C@H](C)CN([C@@H](C)CO)C(=O)c2cc(NS(=O)(=O)c3cccs3)ccc2O1,i,i,+,i,-14
CCc1cccc(OCC(=O)Nc2ccccc2C(N)=O)c1,.,.,.,.,130*
N#Cc1ccccc1CSc1nnc(-c2ccco2)n1-c1ccccc1,.,.,.,.,5
CC(C)NC(=O)Nc1ccc2c(c1)C(=O)N([C@H](C)CO)C[C@H](C)[C@H](CN(C)C)OCCCC[C@H](C)O2,i,i,i,i,-1
Cc1c(Cl)c(C(F)(F)F)nn1CC(=O)Nc1ccc(C#N)cc1,i,i,i,i,-8
C=C/C=C/[C@@H]1C(=C)CN2[C@H]1[C@H](Cc1ccccc1)OC(=O)[C@@H]2Cc1ccccc1,i,i,i,i,.
C[C@@H]1CC[C@]2(C(=O)O)CC[C@]3(C)C(=CCC4[C@@]5(C)C[C@@H](O)[C@@H](O)C(C)(C)C5CC[C@]43C)C2[C@]1(C)O (some centres not stated),i,i,i,i,7
CNC[C@H]1Oc2ccc(NS(=O)(=O)c3cn(C)cn3)cc2CC(=O)N([C@H](C)CO)C[C@@H]1C,i,i,i,i,-4
O=C(COc1ccc(Cl)cc1Br)NCc1ccccn1,.,.,.,.,76*
Cc1ccc(-c2nnc(SCc3ccccc3C#N)n2-c2ccccc2)cc1Cl,.,.,.,.,84*
Cc1cc(C)c(NC(=O)CSc2nc3ccc(NC(=O)c4ccccc4C)cc3s2)c(C)c1,.,.,.,.,-6
COc1ccc(NC(=O)Nc2cccc3c2O[C@@H](CN(C)C(=O)Nc2ccccc2)[C@H](C)CN([C@H](C)CO)C3=O)cc1,i,i,i,i,3
COc1ccccc1CN1CC(C(=O)O)CC1=O (configuration not stated),i,i,i,+,-1
Fc1ccccc1OCCCCSc1ncccn1,i,i,i,i,31
CCOC(=O)C1CCCCN1Cc1cc(OC)ccc1OC (configuration not stated),i,+,i,+,-15
COc1cc([N+](=O)[O-])ccc1NC(=O)CS(=O)(=O)Cc1ccccc1,.,.,.,.,9

# Screens from PubChem.
